# Reference: the supplement of paper PMC4466140
# How the values were obtained:
# Test in all cases: SPOT peptide array binding signal intensity (averaged, normalized) (arbitrary units (background-subtracted, floor 0; scale differs between SH3 domains)); higher = stronger binding of the SH3 domain to the peptide
# AgAbp1 = molecular target: AgAbp1
# Protocol: (§1)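 GST-tagged SH3 domains from S. cerevisiae (Sc), A. gossypii (Ag), C. albicans (Ca) and S. pombe (Sp) were incubated at 10 ug/ml overnight at 4 C on cellulose SPOT membranes carrying 292 synthetic 15-mer peptides mined from the S. cerevisiae proteome (cysteines replaced by serines). Binding was detected with anti-GST antibody, HRP secondary and chemiluminescence, quantified with Genespotter, and reported as normalized spot intensities averaged over biological replicates.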
# AgBbc1 = molecular target: AgBbc1
# Protocol: as §1
# AgBem1-D1 = molecular target: AgBem1-D1
# Protocol: as §1
# AgBzz1-D1 = molecular target: AgBzz1-D1
# Protocol: as §1
# AgBzz1-D2 = molecular target: AgBzz1-D2
# Protocol: as §1
# AgCyk3 = molecular target: AgCyk3
# Protocol: as §1
# AgFus1 = molecular target: AgFus1
# Protocol: as §1
# AgHof1 = molecular target: AgHof1
# Protocol: as §1
# AgHse1 = molecular target: AgHse1
# Protocol: as §1
# AgLsb1 = molecular target: AgLsb1
# Protocol: as §1
# AgLsb4 = molecular target: AgLsb4
# Protocol: as §1
# AgMyo5 = molecular target: AgMyo5
# Protocol: as §1
# AgNbp2 = molecular target: AgNbp2
# Protocol: as §1
# AgRvs167 = molecular target: AgRvs167
# Protocol: as §1
# AgSho1 = molecular target: AgSho1
# Protocol: as §1
# AgSla1-D1-D2 = molecular target: AgSla1-D1-D2
# Protocol: as §1
# AgSla1-D3 = molecular target: AgSla1-D3
# Protocol: as §1
# CaAbp1-D1 = molecular target: CaAbp1-D1
# Protocol: as §1
# CaAbp1-D2 = molecular target: CaAbp1-D2
# Protocol: as §1
# CaBbc1 = molecular target: CaBbc1
# Protocol: as §1
# CaBem1-D1 = molecular target: CaBem1-D1
# Protocol: as §1
# CaBzz1-D1 = molecular target: CaBzz1-D1
# Protocol: as §1
# CaBzz1-D2 = molecular target: CaBzz1-D2
# Protocol: as §1
# CaCyk3 = molecular target: CaCyk3
# Protocol: as §1
# CaFus1 = molecular target: CaFus1
# Protocol: as §1
# CaHof1 = molecular target: CaHof1
# Protocol: as §1
# CaHse1 = molecular target: CaHse1
# Protocol: as §1
# CaLsb1 = molecular target: CaLsb1
# Protocol: as §1
# CaLsb4 = molecular target: CaLsb4
# Protocol: as §1
# CaMyo5 = molecular target: CaMyo5
# Protocol: as §1
# CaNbp2 = molecular target: CaNbp2
# Protocol: as §1
# CaRvs167 = molecular target: CaRvs167
# Protocol: as §1
# CaRvs167-3 = molecular target: CaRvs167-3
# Protocol: as §1
# CaSho1 = molecular target: CaSho1
# Protocol: as §1
# CaSla1-D1-D2 = molecular target: CaSla1-D1-D2
# Protocol: as §1
# CaSla1-D3 = molecular target: CaSla1-D3
# Protocol: as §1
# ScAbp1 = molecular target: ScAbp1
# Protocol: as §1
# ScBbc1 = molecular target: ScBbc1
# Protocol: as §1
# ScBem1-D1 = molecular target: ScBem1-D1
# Protocol: as §1
# ScBzz1-D1 = molecular target: ScBzz1-D1
# Protocol: as §1
# ScBzz1-D2 = molecular target: ScBzz1-D2
# Protocol: as §1
# ScCyk3 = molecular target: ScCyk3
# Protocol: as §1
# ScFus1 = molecular target: ScFus1
# Protocol: as §1
# ScHof1 = molecular target: ScHof1
# Protocol: as §1
# ScHse1 = molecular target: ScHse1
# Protocol: as §1
# ScLsb1 = molecular target: ScLsb1
# Protocol: as §1
# ScLsb2 = molecular target: ScLsb2
# Protocol: as §1
# ScLsb3 = molecular target: ScLsb3
# Protocol: as §1
# ScLsb4 = molecular target: ScLsb4
# Protocol: as §1
# ScMyo3 = molecular target: ScMyo3
# Protocol: as §1
# ScMyo5 = molecular target: ScMyo5
# Protocol: as §1
# ScNbp2 = molecular target: ScNbp2
# Protocol: as §1
# ScPex13 = molecular target: ScPex13
# Protocol: as §1
# ScRvs167 = molecular target: ScRvs167
# Protocol: as §1
# ScSho1 = molecular target: ScSho1
# Protocol: as §1
# ScSla1-D1-D2 = molecular target: ScSla1-D1-D2
# Protocol: as §1
# ScSla1-D3 = molecular target: ScSla1-D3
# Protocol: as §1
# SpAbp1-D1 = molecular target: SpAbp1-D1
# Protocol: as §1
# SpBbc1 = molecular target: SpBbc1
# Protocol: as §1
# SpBzz1-D1 = molecular target: SpBzz1-D1
# Protocol: as §1
# SpBzz1-D2 = molecular target: SpBzz1-D2
# Protocol: as §1
# SpCyk3 = molecular target: SpCyk3
# Protocol: as §1
# SpHof1 = molecular target: SpHof1
# Protocol: as §1
# SpHof1-2 = molecular target: SpHof1-2
# Protocol: as §1
# SpHof1-3 = molecular target: SpHof1-3
# Protocol: as §1
# SpHse1 = molecular target: SpHse1
# Protocol: as §1
# SpLsb1 = molecular target: SpLsb1
# Protocol: as §1
# SpLsb4 = molecular target: SpLsb4
# Protocol: as §1
# SpMyo1 = molecular target: SpMyo1
# Protocol: as §1
# SpNbp2 = molecular target: SpNbp2
# Protocol: as §1
# SpPex13 = molecular target: SpPex13
# Protocol: as §1
# SpRvs167 = molecular target: SpRvs167
# Protocol: as §1
# SpSla1-D1-D2 = molecular target: SpSla1-D1-D2
# Protocol: as §1
# SpSla1-D3 = molecular target: SpSla1-D3
# Protocol: as §1
binder,measurement,setting,value
NRLRKRLNLPSEISI,SPOT peptide array binding signal intensity,AgAbp1,52
same,SPOT peptide array binding signal intensity,AgBbc1,2
same,SPOT peptide array binding signal intensity,AgBem1-D1,126
same,SPOT peptide array binding signal intensity,AgBzz1-D1,7
same,SPOT peptide array binding signal intensity,AgBzz1-D2,9
same,SPOT peptide array binding signal intensity,AgCyk3,1
same,SPOT peptide array binding signal intensity,AgFus1,444
same,SPOT peptide array binding signal intensity,AgHof1,45.2
same,SPOT peptide array binding signal intensity,AgHse1,2040
same,SPOT peptide array binding signal intensity,AgLsb1,36.2
same,SPOT peptide array binding signal intensity,AgLsb4,21.5
same,SPOT peptide array binding signal intensity,AgMyo5,≤ 0
same,SPOT peptide array binding signal intensity,AgNbp2,74
same,SPOT peptide array binding signal intensity,AgRvs167,4.67
same,SPOT peptide array binding signal intensity,AgSho1,26.5
same,SPOT peptide array binding signal intensity,AgSla1-D1-D2,33
same,SPOT peptide array binding signal intensity,AgSla1-D3,5.5
same,SPOT peptide array binding signal intensity,CaAbp1-D1,649
same,SPOT peptide array binding signal intensity,CaAbp1-D2,307
same,SPOT peptide array binding signal intensity,CaBbc1,9.75
same,SPOT peptide array binding signal intensity,CaBem1-D1,2
same,SPOT peptide array binding signal intensity,CaBzz1-D1,10
same,SPOT peptide array binding signal intensity,CaBzz1-D2,18.2
same,SPOT peptide array binding signal intensity,CaCyk3,4
same,SPOT peptide array binding signal intensity,CaFus1,1980
same,SPOT peptide array binding signal intensity,CaHof1,≤ 0
same,SPOT peptide array binding signal intensity,CaHse1,95.2
same,SPOT peptide array binding signal intensity,CaLsb1,5.5
same,SPOT peptide array binding signal intensity,CaLsb4,14
same,SPOT peptide array binding signal intensity,CaMyo5,4.5
same,SPOT peptide array binding signal intensity,CaNbp2,286
same,SPOT peptide array binding signal intensity,CaRvs167,6.83
same,SPOT peptide array binding signal intensity,CaRvs167-3,48.8
same,SPOT peptide array binding signal intensity,CaSho1,353
same,SPOT peptide array binding signal intensity,CaSla1-D1-D2,16
same,SPOT peptide array binding signal intensity,CaSla1-D3,3
same,SPOT peptide array binding signal intensity,ScAbp1,191
same,SPOT peptide array binding signal intensity,ScBbc1,2.5
same,SPOT peptide array binding signal intensity,ScBem1-D1,61
same,SPOT peptide array binding signal intensity,ScBzz1-D1,21
same,SPOT peptide array binding signal intensity,ScBzz1-D2,5.5
same,SPOT peptide array binding signal intensity,ScCyk3,140
same,SPOT peptide array binding signal intensity,ScFus1,524
same,SPOT peptide array binding signal intensity,ScHof1,2.5
same,SPOT peptide array binding signal intensity,ScHse1,2410
same,SPOT peptide array binding signal intensity,ScLsb1,22.5
same,SPOT peptide array binding signal intensity,ScLsb2,≤ 0
same,SPOT peptide array binding signal intensity,ScLsb3,57
same,SPOT peptide array binding signal intensity,ScLsb4,7
same,SPOT peptide array binding signal intensity,ScMyo3,≤ 0
same,SPOT peptide array binding signal intensity,ScMyo5,2.5
same,SPOT peptide array binding signal intensity,ScNbp2,70
same,SPOT peptide array binding signal intensity,ScPex13,0.5
same,SPOT peptide array binding signal intensity,ScRvs167,2.5
same,SPOT peptide array binding signal intensity,ScSho1,662
same,SPOT peptide array binding signal intensity,ScSla1-D1-D2,19.5
same,SPOT peptide array binding signal intensity,ScSla1-D3,12.5
same,SPOT peptide array binding signal intensity,SpAbp1-D1,293
same,SPOT peptide array binding signal intensity,SpBbc1,6
same,SPOT peptide array binding signal intensity,SpBzz1-D1,11
same,SPOT peptide array binding signal intensity,SpBzz1-D2,1.5
same,SPOT peptide array binding signal intensity,SpCyk3,≤ 0
same,SPOT peptide array binding signal intensity,SpHof1,60
same,SPOT peptide array binding signal intensity,SpHof1-2,7
same,SPOT peptide array binding signal intensity,SpHof1-3,708
same,SPOT peptide array binding signal intensity,SpHse1,2460
same,SPOT peptide array binding signal intensity,SpLsb1,96.8
same,SPOT peptide array binding signal intensity,SpLsb4,29
same,SPOT peptide array binding signal intensity,SpMyo1,5
same,SPOT peptide array binding signal intensity,SpNbp2,71
same,SPOT peptide array binding signal intensity,SpPex13,7.5
same,SPOT peptide array binding signal intensity,SpRvs167,2.33
same,SPOT peptide array binding signal intensity,SpSla1-D1-D2,≤ 0
same,SPOT peptide array binding signal intensity,SpSla1-D3,3
RLPAPPPPPRRGPAP,SPOT peptide array binding signal intensity,AgAbp1,51.5
same,SPOT peptide array binding signal intensity,AgBbc1,909
same,SPOT peptide array binding signal intensity,AgBem1-D1,140
same,SPOT peptide array binding signal intensity,AgBzz1-D1,624
same,SPOT peptide array binding signal intensity,AgBzz1-D2,154
same,SPOT peptide array binding signal intensity,AgCyk3,3
same,SPOT peptide array binding signal intensity,AgFus1,6
same,SPOT peptide array binding signal intensity,AgHof1,112
same,SPOT peptide array binding signal intensity,AgHse1,28.5
same,SPOT peptide array binding signal intensity,AgLsb1,5.25
same,SPOT peptide array binding signal intensity,AgLsb4,412
same,SPOT peptide array binding signal intensity,AgMyo5,550
same,SPOT peptide array binding signal intensity,AgNbp2,7.5
same,SPOT peptide array binding signal intensity,AgRvs167,123
same,SPOT peptide array binding signal intensity,AgSho1,4
same,SPOT peptide array binding signal intensity,AgSla1-D1-D2,5
same,SPOT peptide array binding signal intensity,AgSla1-D3,10
same,SPOT peptide array binding signal intensity,CaAbp1-D1,150
same,SPOT peptide array binding signal intensity,CaAbp1-D2,17
same,SPOT peptide array binding signal intensity,CaBbc1,770
same,SPOT peptide array binding signal intensity,CaBem1-D1,1820
same,SPOT peptide array binding signal intensity,CaBzz1-D1,3030
same,SPOT peptide array binding signal intensity,CaBzz1-D2,1540
same,SPOT peptide array binding signal intensity,CaCyk3,326
same,SPOT peptide array binding signal intensity,CaFus1,26.5
same,SPOT peptide array binding signal intensity,CaHof1,39
same,SPOT peptide array binding signal intensity,CaHse1,5.25
same,SPOT peptide array binding signal intensity,CaLsb1,≤ 0
same,SPOT peptide array binding signal intensity,CaLsb4,560
same,SPOT peptide array binding signal intensity,CaMyo5,19.5
